Legend:
Settings in all cases: treatment time: 24 h
HepG2-ACTB-RAB5A [1] = experiment: lowest phenotypically active concentration; higher = less potent
Outline: (§1)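 Phenotypic activity depended on meeting both a deviation and a reproducibility criterion. The fifteen gene-edited A549, HepG2 and WPMY1 reporter lines were treated at 0.3, 1, 3 or 9 µM for 24 h, four wells each, then imaged live with features normalised to solvent control wells. Deviation required ≥3 of 4 wells past the 95th percentile of control Euclidean distances, and reproducibility a median replicate Pearson correlation above the 95th percentile of non-replicates.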

HepG2-CANX-COX4 [2] = experiment: as above
Outline: as §1

HepG2-GM130-SQSTM1 [3] = experiment: as above
Outline: as §1

HepG2-TP53BP1-CLTA [4] = experiment: as above
Outline: as §1

HepG2-TUBA1B-RELA [5] = experiment: as above
Outline: as §1

WPMY1-ACTB-RAB5A [6] = experiment: as above
Outline: as §1

WPMY1-CANX-COX4 [7] = experiment: as above
Outline: as §1

WPMY1-GM130-SQSTM1 [8] = experiment: as above
Outline: as §1

WPMY1-TP53BP1-CLTA [9] = experiment: as above
Outline: as §1

A549-CANX-COX4 [10] = experiment: phenotypically active (imaging signature differs from DMSO and reproducible) at any of 0.3-9 uM (binary (1 = active, 0 = inactive)); higher = active
Outline: as §1

A549-TP53BP1-CLTA [11] = experiment: as above
Outline: as §1

HepG2-ACTB-RAB5A [12] = experiment: as above
Outline: as §1

HepG2-CANX-COX4 [13] = experiment: as above
Outline: as §1

HepG2-GM130-SQSTM1 [14] = experiment: as above
Outline: as §1

HepG2-TP53BP1-CLTA [15] = experiment: as above
Outline: as §1

HepG2-TUBA1B-RELA [16] = experiment: as above
Outline: as §1

WPMY1-ACTB-RAB5A [17] = experiment: as above
Outline: as §1

WPMY1-CANX-COX4 [18] = experiment: as above
Outline: as §1

WPMY1-GM130-SQSTM1 [19] = experiment: as above
Outline: as §1

WPMY1-TP53BP1-CLTA [20] = experiment: as above
Outline: as §1

WPMY1-TUBA1B-RELA [21] = experiment: as above
Outline: as §1

WPMY1-TUBA1B-RELA [22] = experiment: lowest phenotypically active concentration; higher = less potent
Outline: as §1

A549-CANX-COX4 [23] = experiment: as above
Outline: as §1

A549-TP53BP1-CLTA [24] = experiment: as above
Outline: as §1

Structure (SMILES) | lowest phenotypically active concentration (HepG2-ACTB-RAB5A [1]) [µM] | lowest phenotypically active concentration (HepG2-CANX-COX4 [2]) [µM] | lowest phenotypically active concentration (HepG2-GM130-SQSTM1 [3]) [µM] | lowest phenotypically active concentration (HepG2-TP53BP1-CLTA [4]) [µM] | lowest phenotypically active concentration (HepG2-TUBA1B-RELA [5]) [µM] | lowest phenotypically active concentration (WPMY1-ACTB-RAB5A [6]) [µM] | lowest phenotypically active concentration (WPMY1-CANX-COX4 [7]) [µM] | lowest phenotypically active concentration (WPMY1-GM130-SQSTM1 [8]) [µM] | lowest phenotypically active concentration (WPMY1-TP53BP1-CLTA [9]) [µM] | phenotypically active (A549-CANX-COX4 [10]) | phenotypically active (A549-TP53BP1-CLTA [11]) | phenotypically active (HepG2-ACTB-RAB5A [12]) | phenotypically active (HepG2-CANX-COX4 [13]) | phenotypically active (HepG2-GM130-SQSTM1 [14]) | phenotypically active (HepG2-TP53BP1-CLTA [15]) | phenotypically active (HepG2-TUBA1B-RELA [16]) | phenotypically active (WPMY1-ACTB-RAB5A [17]) | phenotypically active (WPMY1-CANX-COX4 [18]) | phenotypically active (WPMY1-GM130-SQSTM1 [19]) | phenotypically active (WPMY1-TP53BP1-CLTA [20]) | phenotypically active (WPMY1-TUBA1B-RELA [21]) | lowest phenotypically active concentration (WPMY1-TUBA1B-RELA [22]) [µM] | lowest phenotypically active concentration (A549-CANX-COX4 [23]) [µM] | lowest phenotypically active concentration (A549-TP53BP1-CLTA [24]) [µM]
O=c1cc(-c2cccc3c2Sc2ccccc2S3)oc(N2CCOCC2)c1 | 3 | 3 | 9 | 9 | 9 | 3 | 9 | 9 | 3 | 0 (inactive) | 0 (inactive) | 1 (active) | 1 (active) | 1 (active) | 1 (active) | 1 (active) | 1 (active) | 1 (active) | 1 (active) | 1 (active) | 0 (inactive) |  |  | 
C/C(=C/C(=O)Nc1ccccc1C(=O)O)c1ccc2ccccc2c1 |  |  |  |  |  |  |  |  |  | 0 (inactive) | 0 (inactive) | 0 (inactive) | 0 (inactive) | 0 (inactive) | 0 (inactive) | 0 (inactive) | 0 (inactive) | 0 (inactive) | 0 (inactive) | 0 (inactive) | 0 (inactive) |  |  | 
CCCCC1C(=O)N(c2ccccc2)N(c2ccc(O)cc2)C1=O (configuration not stated) [oxyphenbutazone] |  |  |  |  |  |  |  |  |  | 0 (inactive) | 0 (inactive) | 0 (inactive) | 0 (inactive) | 0 (inactive) | 0 (inactive) | 0 (inactive) | 0 (inactive) | 0 (inactive) | 0 (inactive) | 0 (inactive) | 1 (active) | 9 |  | 
Cc1c2oc3c(C)ccc(C(=O)NC4C(=O)NC(C(C)C)C(=O)N5CCCC5C(=O)N(C)CC(=O)N(C)C(C(C)C)C(=O)OC4C)c3nc-2c(C(=O)NC2C(=O)NC(C(C)C)C(=O)N3CCCC3C(=O)N(C)CC(=O)N(C)C(C(C)C)C(=O)OC2C)c(N)c1=O (configuration not stated) [Actinomycin D] | ≤ 0.3 | ≤ 0.3 | ≤ 0.3 | ≤ 0.3 | ≤ 0.3 | ≤ 0.3 | ≤ 0.3 | ≤ 0.3 | ≤ 0.3 | 1 (active) | 1 (active) | 1 (active) | 1 (active) | 1 (active) | 1 (active) | 1 (active) | 1 (active) | 1 (active) | 1 (active) | 1 (active) | 1 (active) | ≤ 0.3 | ≤ 0.3 | ≤ 0.3
CN1CCN(C2=Nc3cc(Cl)ccc3Nc3ccccc32)CC1 [clozapine] |  |  |  |  |  |  |  | 9 |  | 0 (inactive) | 0 (inactive) | 0 (inactive) | 0 (inactive) | 0 (inactive) | 0 (inactive) | 0 (inactive) | 0 (inactive) | 0 (inactive) | 1 (active) | 0 (inactive) | 0 (inactive) |  |  | 
COc1cc2nccc(Oc3ccc(NC(=O)NC4CC4)c(Cl)c3)c2cc1C(N)=O [lenvatinib] |  |  |  |  |  | 1 |  |  |  | 0 (inactive) | 0 (inactive) | 0 (inactive) | 0 (inactive) | 0 (inactive) | 0 (inactive) | 0 (inactive) | 1 (active) | 0 (inactive) | 0 (inactive) | 0 (inactive) | 0 (inactive) |  |  | 
CCN1CCN(C(c2cccnc2)c2cc(Cl)c3cccnc3c2O)CC1 (configuration not stated) | 9 | 9 | 9 | 9 | 9 | 9 | 9 |  | 9 | 1 (active) | 1 (active) | 1 (active) | 1 (active) | 1 (active) | 1 (active) | 1 (active) | 1 (active) | 1 (active) | 0 (inactive) | 1 (active) | 0 (inactive) |  | 3 | 3
Nc1cc(C(F)(F)F)c(-c2cc(N3CCOCC3)nc(N3CCOCC3)n2)cn1 [buparlisib] | 1 | 1 | 3 | 3 | 3 | 3 | 1 | 1 | 3 | 1 (active) | 1 (active) | 1 (active) | 1 (active) | 1 (active) | 1 (active) | 1 (active) | 1 (active) | 1 (active) | 1 (active) | 1 (active) | 1 (active) | 3 | 1 | 1
COc1cc2c(NC3CCN(C(C)C)CC3)nc(C3CCCCC3)nc2cc1OCCCN1CCCC1 | 1 | 3 | 1 | 1 | ≤ 0.3 | 1 | 1 | ≤ 0.3 | 1 | 1 (active) | 1 (active) | 1 (active) | 1 (active) | 1 (active) | 1 (active) | 1 (active) | 1 (active) | 1 (active) | 1 (active) | 1 (active) | 1 (active) | 1 | 3 | 3
CCOc1cc(N2CCC(O)CC2)ccc1Nc1ncc2c(n1)N(C)c1ccccc1C(=O)N2C | 3 | 3 | 3 | 9 | 3 | 3 | 3 | 3 | 3 | 1 (active) | 1 (active) | 1 (active) | 1 (active) | 1 (active) | 1 (active) | 1 (active) | 1 (active) | 1 (active) | 1 (active) | 1 (active) | 1 (active) | 9 | 9 | 9
CCN(CC)CCCC(C)Nc1ccnc2cc(Cl)ccc12 (configuration not stated) [chloroquine] | 3 | 9 | 3 | 9 | 1 | 3 | 3 | 3 | 9 | 0 (inactive) | 1 (active) | 1 (active) | 1 (active) | 1 (active) | 1 (active) | 1 (active) | 1 (active) | 1 (active) | 1 (active) | 1 (active) | 1 (active) | 9 |  | 9
CC[C@H](C)[C@H](NC(=O)OCc1ccccc1)C(=O)N[C@@H](CCC(=O)OC(C)(C)C)C(=O)N[C@@H](C)C(=O)N[C@H](C=O)CC(C)C | ≤ 0.3 | ≤ 0.3 | ≤ 0.3 | ≤ 0.3 | ≤ 0.3 | ≤ 0.3 | ≤ 0.3 | ≤ 0.3 | ≤ 0.3 | 1 (active) | 1 (active) | 1 (active) | 1 (active) | 1 (active) | 1 (active) | 1 (active) | 1 (active) | 1 (active) | 1 (active) | 1 (active) | 1 (active) | ≤ 0.3 | ≤ 0.3 | ≤ 0.3
NCCC(O)(P(=O)(O)O)P(=O)(O)O [pamidronate] |  |  |  |  |  |  |  |  |  | 0 (inactive) | 0 (inactive) | 0 (inactive) | 0 (inactive) | 0 (inactive) | 0 (inactive) | 0 (inactive) | 0 (inactive) | 0 (inactive) | 0 (inactive) | 0 (inactive) | 0 (inactive) |  |  | 
CCN1CCN(c2ccc(Nc3cc(N(C)C(=O)Nc4c(Cl)c(OC)cc(OC)c4Cl)ncn3)cc2)CC1 |  |  |  |  |  | 9 |  | 9 |  | 0 (inactive) | 0 (inactive) | 0 (inactive) | 0 (inactive) | 0 (inactive) | 0 (inactive) | 0 (inactive) | 1 (active) | 0 (inactive) | 1 (active) | 0 (inactive) | 0 (inactive) |  |  | 
O=C(c1ccc(C(=O)N2CCC(N3CCCC3)CC2)c(Nc2ccccc2)c1)N1CCC(N2CCCC2)CC1 |  |  | 9 |  |  |  |  |  |  | 0 (inactive) | 0 (inactive) | 0 (inactive) | 0 (inactive) | 1 (active) | 0 (inactive) | 0 (inactive) | 0 (inactive) | 0 (inactive) | 0 (inactive) | 0 (inactive) | 0 (inactive) |  |  | 
Cc1nc(NC(=O)N2CCC[C@H]2C(N)=O)sc1-c1csc(C(C)(C)C)n1 | 3 | 3 | 3 | 3 | 3 |  | 9 |  | 3 | 0 (inactive) | 1 (active) | 1 (active) | 1 (active) | 1 (active) | 1 (active) | 1 (active) | 0 (inactive) | 1 (active) | 0 (inactive) | 1 (active) | 0 (inactive) |  |  | 9
CCN1CCN(c2cc(-c3ccc(F)cc3)c3c(n2)CCCCCC3)CC1 [blonanserin] | 9 | 9 | 9 | 3 | 3 | 9 |  |  | 9 | 0 (inactive) | 1 (active) | 1 (active) | 1 (active) | 1 (active) | 1 (active) | 1 (active) | 1 (active) | 0 (inactive) | 0 (inactive) | 1 (active) | 1 (active) | 9 |  | 9

From the supplement of paper PMC7411054
